Compound activity as filed in PubChem.
The full list was thinned out, with hits kept by preference.
ST2 inh: inhibitors of human ST2 (IL1RL1) binding to IL-33, primary screen, biochemical, AlphaLISA | 78,000 compounds, 2.3% hits | AlphaLISA ST2-Fc/biotin-IL-33 interaction, 1 h | inhibition, % for hits at 17 µM | Interleukin-1 receptor-like 1 (Homo sapiens), Q01638; in the data active means inhibition above about 30%
Target sequence (Q01638 whole entry, looked up): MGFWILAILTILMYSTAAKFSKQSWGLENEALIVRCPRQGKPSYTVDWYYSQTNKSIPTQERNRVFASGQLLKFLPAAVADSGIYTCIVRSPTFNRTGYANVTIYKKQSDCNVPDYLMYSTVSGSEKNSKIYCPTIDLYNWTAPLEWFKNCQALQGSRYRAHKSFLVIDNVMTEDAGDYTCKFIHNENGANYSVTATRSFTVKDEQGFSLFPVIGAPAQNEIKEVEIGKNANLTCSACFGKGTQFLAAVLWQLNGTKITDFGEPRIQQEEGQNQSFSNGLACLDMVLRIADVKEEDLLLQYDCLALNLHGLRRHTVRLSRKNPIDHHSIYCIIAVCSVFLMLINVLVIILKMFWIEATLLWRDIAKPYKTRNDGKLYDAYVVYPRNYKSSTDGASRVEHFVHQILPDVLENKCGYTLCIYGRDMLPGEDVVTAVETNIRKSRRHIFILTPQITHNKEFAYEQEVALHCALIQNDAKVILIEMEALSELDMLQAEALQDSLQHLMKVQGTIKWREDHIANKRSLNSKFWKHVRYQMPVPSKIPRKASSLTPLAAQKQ
An asterisk follows results filed as active; i = inactive; ! = repeats disagree.

SMILES	ST2 inh
CN(CC1CC(=O)N(C2CCCC2)C1)C1CCC2(CCNCC2)CC1 (configuration not stated)	i
COC(=O)C1=C(C)NC2=C(C(=O)CC(C)(C)C2)C1c1coc2ccccc2c1=O (configuration not stated)	i
Cc1nc2ncccn2c1-c1csc(Nc2cccc([N+](=O)[O-])c2)n1	37.0%*
CC1=C(C(=O)Nc2ccc(Cl)cc2)C(c2ccc([N+](=O)[O-])cc2)n2ncnc2N1 (configuration not stated)	i
O=C(NC(Nc1ccc([N+](=O)[O-])cc1)C(=O)c1ccccc1)c1ccccc1 (configuration not stated)	i
Cc1nc2c(c(=O)n1C)CCN(Cc1cn[nH]c1-c1ccccc1)CC2	i
C[C@@H](NC(=O)/C(C#N)=C/c1ccc(O)c(O)c1)c1ccccc1	58.0%*
CCC(NS(=O)(=O)c1ccc(OC)c(OC)c1)C12CC3CC(CC(C3)C1)C2 (configuration not stated)	i
CCN(CC)c1ncccc1CNC(=O)c1nccc2ccccc12	i
COCCN1CCC(CN2CCC3(CCOCC3)CC2)CC1	i
CN(CCSc1ccccc1)Cc1cc2n(n1)CCNC2	i
CCCCN(C)C(=O)C1CCC(Cn2c(=O)c3sccc3n(CC(=O)N3CCCC3)c2=O)CC1 (configuration not stated)	i
CN(c1ccccc1)S(=O)(=O)c1ccc(C(=O)Nc2nc(-c3ccccn3)cs2)cc1	i
COc1ccccc1N1C(=O)CC(N2CCN(c3ccc(F)cc3)CC2)C1=O (configuration not stated)	i
O=C1c2ccccc2C(=O)N1CCc1ccccc1	i
COc1ccc(-c2csc(/C(C#N)=C\c3ccc(F)cc3)n2)cc1OC	i
COc1ccc(CN2C(=Nc3ccccc3)S[C@H]3[C@@H]2[C@@H](O)[C@H](O)C[C@@H]3C(N)=O)cc1	i
COc1ccc(-c2csc(/C(C#N)=C/c3ccc(Cl)cc3)n2)cc1	34.0%*
CC(C)n1c(-c2ccccc2)csc1=Nc1ccccc1	70.0%*
COc1cc(NS(=O)(=O)c2ccc(NC(=O)c3ccc(Cl)cc3)cc2)nc(OC)n1	i
CCOC(=O)c1c(NC(=O)c2cc(-c3ccc(F)cc3)on2)sc(C)c1C	i
COc1cccc(N2CCN(c3ncnc4c3cnn4-c3ccc(Cl)cc3)CC2)c1	i
COc1ccc(N=Cc2c(O)c([N+](=O)[O-])cc3oc4c(c23)CCCC4)cc1	i
COc1cc2c(cc1OC)C(C(=O)N1CCOCC1)C1c3ccccc3CCN1C2=O (configuration not stated)	i
CN(C)/C=C/c1c(C#N)c2ncnc(-c3ccccc3)c2n1Cc1ccccc1	i
SMILES	ST2 inh
Cc1ccc(C2=N/C(=C\c3ccccc3)C(=O)O2)cc1[N+](=O)[O-]	i
COc1ccccc1NS(=O)(=O)c1ccc2[nH]c(=O)sc2c1	i
COc1ccc2cc(C(=O)NC(C)=O)c(=Nc3cccc(F)c3)oc2c1	i
COC(=O)[C@@H]1Cc2ncn(Cc3ccc(Cl)cc3)c2CN1S(=O)(=O)c1ccccc1	i
COc1cc(OC)c(OC)cc1CN1CCN(c2ccccn2)CC1	i
O=c1[nH]nc(C[N+](=O)[O-])c2ccccc12	30.0%*
Cn1cc(CC(=O)NCc2cc(-c3ccco3)on2)c2ccccc21	i
Cc1ccc(CN2CC[C@H](c3nnc(-c4cccnc4)o3)C2)cc1	i
COc1ccc(C(=O)ON=C2C(C)=CC(=O)C=C2C)cc1	52.0%*
CCOC(=O)CSc1nc2c(sc3ccccc32)c(=O)n1CCCOC(C)C	i
Cc1nnc(SCC(=O)Nc2nnc(C(F)(F)F)s2)s1	i
CCOc1cc(/C=C2/NC(=O)NC2=O)ccc1OCc1ccccc1C#N	i
CCN1C(=O)N(CCc2ccccc2)C2(CCN(Cc3cccc(OC)c3OC)CC2)C1=O	i
CC1=NN(c2ccccc2)C(=O)/C1=C/c1ccc(O)c(Br)c1	i
Cc1ccc2c(c1)c1c(n2CCC#N)C(=O)CCC1	i
COc1cc(C)nc(N(CC(N)=O)S(=O)(=O)c2ccc(C)cc2)n1	i
CCc1ccc(S(=O)(=O)N2CCSC2c2ccccc2OC)cc1 (configuration not stated)	i
Cc1ccc2cccc(SCc3nc(N)nc(Nc4ccccc4)n3)c2n1	i
COC1(C#CC(=O)c2ccc([N+](=O)[O-])cc2)CCCCC1	61.0%*
O[C@@H]1C[C@@H](c2nc(-c3ccc(C(F)(F)F)cc3)no2)N(Cc2ccc(F)cc2)C1	i
COc1ccc(C2=NN(S(=O)(=O)c3ccccc3)C(c3ccccc3OC)C2)cc1OC (configuration not stated)	i
COc1ccc(C(=O)NC[C@H]2O[C@@H](CO)[C@@H](O)[C@H]2N2CCN(c3ccc(F)cc3)CC2)cc1	i
Cc1ccc(C(=O)Nc2ccccc2C(=O)O)cc1	i
CCOC(=O)c1cnc2c(C)c(Cl)ccc2c1Nc1ccc(C(=O)OC)cc1	i
O=C(O)c1cccc(NC(=O)c2cc3ccccc3o2)c1	i
SMILES	ST2 inh
CCc1nc(SCC(=O)c2ccc(OC)cc2)n[nH]1	i
CCOC(=O)C1=C(C)NC2=C(C(=O)c3ccccc32)C1c1ccc(C(C)C)cc1 (configuration not stated)	i
CC(C)CN(CCNC(=O)C1CC(=O)N(c2ccc(F)c(Cl)c2)C1)CC(C)C (configuration not stated)	i
COc1ccccc1/C=C/C1=NC(=C\c2ccc(C)cc2)/C(=O)O1	38.0%*
CN1C[C@@H](NS(=O)(=O)c2ccccc2)C[C@H]1c1nc(-c2ccccc2)no1	i
COc1ccc(C=Nc2sc3c(c2C#N)CCC(C)C3)cc1OC (configuration not stated)	39.0%*
Cc1ccc(NS(=O)(=O)c2cccc3c(S(=O)(=O)Nc4ccc(C)cc4)cccc23)cc1	i
Cc1ccc(C(=O)O)c(C(=O)Nc2nc3ccc(S(C)(=O)=O)cc3s2)c1	i
Cn1c(=O)c2c(nc(N3CCCC3)n2CCSc2nc3ccccc3o2)n(C)c1=O	i
Cc1[nH]c2ccccc2c1C=C1C(=O)OC2(CCCCC2)OC1=O	48.0%*
CC1(C)CC(=O)C2=C(C1)OC(N)=C(C#N)C2c1ccc(Br)s1 (configuration not stated)	i
COc1ccc(N2C(=O)C(N3C(=O)c4ccccc4C3=O)C2c2cccc(OC)c2)cc1 (configuration not stated)	i
Cc1ccc(-n2ncc3c(=O)n(-c4ccc(C)c(C)c4)c(C)nc32)cc1	i
O=C(NC1CCCCCC1)c1ccc(NC2=NC3CS(=O)(=O)CC3S2)cc1 (configuration not stated)	i
CC(=O)Nc1sc2c(c1C(=O)Nc1c(C)cccc1C)CCCCC2	i
O=C(O)c1cccc2c1NC(c1ccccc1Br)C1CC=CC21 (configuration not stated)	i
COc1ccc(-c2csc(=Nc3ccccc3)n2CCO)cc1	38.0%*
Oc1c(C=Nc2ccc(Br)cc2)[nH]c2ccc(Br)c(Cl)c12	30.0%*
CCOc1ccc(-c2csc(/C(C#N)=C/c3ccc(N(C)C)cc3)n2)cc1	65.0%*
COc1ccc(OC)c(/C=C2/SC(=Nc3ccc(C)cc3)NC2=O)c1	i
